Test [1] has as its target Progesterone receptor (Homo sapiens) (UniProt P06401). Nature of the test: qHTS assay to identify small molecule agonists of the progesterone receptor (PR) signaling pathway (AID 1346784; calls by dose curve; note: nearly all actives have a fitted effect of over 30% in size). The method, boiled down:
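Compounds were tested for PR agonism in HEK 293T cells bearing a beta-lactamase gene under UAS control. Treatment lasted 16 hr at 37C; signal came from fluorescence of a FRET substrate.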
(Quantitative high-throughput screening tests each substance at several concentrations.)

The nature of test [2]: qHTS assay to identify small molecule antagonists of the progesterone receptor (PR) signaling pathway - cell viability counter screen (AID 1346798). Note: series mostly up to about 92 µM; nearly all actives have a fitted effect of over 50% in size. A digest of the protocol: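 Following a 4 hr attachment, PR-UAS-bla HEK293T cells in charcoal-stripped FBS medium were exposed to compounds with R5020 for 16 hr; CellTiter-Glo was added and luminescence read after 30 min at room temperature.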

The nature of test [3]: qHTS assay to identify small molecule agonists of the progesterone receptor (PR) signaling pathway - cell viability counter screen (AID 1346799; calls by dose curve; note: nearly all actives have a fitted effect of over 45% in size). A digest of the protocol: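 Here, 3,000 PR-UAS-bla HEK293T cells per well were treated with compounds for 16 hr after a 6 hr preincubation at 37C and 5% CO2; cell viability is the CellTiter-Glo luminescence signal.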
Test [4] can be described thus: qHTS assay to identify small molecule antagonists of the TGF-beta/Smad signaling pathway - cell viability counter screen (AID 1346824). Note: nearly all actives have a fitted effect of over 50% in size. A digest of the protocol: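 SBE-bla HEK 293T cells were plated overnight at 37 C, then given compounds in DMSO plus TGF-beta1 (added as 0.25 ng/mL solution) for 5 hr. After the bla read, CellTiter-Glo was added to the same wells and luminescence read after 30 min at room temperature.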

The nature of test [5]: qHTS assay to identify small molecule agonists of the TGF-beta/Smad signaling pathway - cell viability counter screen (AID 1346829). Note: top concentration of the series differs between compounds; nearly all actives have a fitted effect of over 45% in size. The method, boiled down:
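In parallel with the Smad reporter read, viability of HEK 293T cells stably carrying SBE-bla is quantified by ATP luminescence following 5 hr compound treatment.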

Test [6] is described as follows: qHTS assay to identify small molecule agonists of the TGF-beta/Smad signaling pathway (AID 1346859; active = well fitted activation curve with a large enough effect in the signal ratio in the repeat runs, not every such curve was filed as active; the % refers to the signal ratio; note: series mostly up to about 77 µM). A digest of the protocol:
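Each well held 4,000 SBE-bla HEK 293T cells incubated overnight before compound addition; 5 hr later the cleavable FRET substrate went on for 2 hr at room temperature, and fluorescence was read at two emissions.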

The target of test [7] is Thyrotropin-releasing hormone receptor (Homo sapiens) (UniProt P34981). Nature of the test: qHTS assay to identify small molecule antagonists of the thyrotropin-releasing hormone receptor (TRHR) signaling pathway (AID 1346877; active = well fitted inhibition curve with a large enough effect in the repeat runs, not every such curve was filed as active; note: series mostly up to about 51 µM). The method, boiled down: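 Antagonism is measured as suppression of the calcium response to 1 nM TRH in TRHR-HEK293 cells that have been dye-loaded for 2 h at 37 °C after overnight plating. Each compound is tested at 15 concentrations in triplicate.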

Test [8] shares this target. The experiment in a line: qHTS assay to identify small molecule agonists of the thyrotropin-releasing hormone receptor (TRHR) signaling pathway (AID 1346891; calls by dose curve; note: series mostly up to about 58 µM). A digest of the protocol: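 Screening of agonists relied on calcium signalling in HEK293 cells expressing human TRHR: dye loading 2 h at 37 °C preceded compound addition and a 3-min fluorescence time course.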
Test [9] in a line: Caspase-3/7 induction in HepG2 cells by small molecules, qHTS assay (AID 1346978). Note: nearly all actives have a fitted effect of over 15% in size. The method, boiled down:
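Wild-type HepG2 cells (2,000/well) were settled 5 h at 37 C, 5% CO2, then exposed to compounds in DMSO for 17 h. Caspase-3/7 activity was read by luminescence 30 min after adding Caspase-Glo 3/7 reagent at room temperature.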

Test [10] can be described thus: Caspase-3/7 induction in CHO-K1 cells by small molecules, qHTS cell viability counter screen (AID 1346979). Note: nearly all actives have a fitted effect of over 35% in size. Note: potency is the fitted concentration of half-maximal effect. The method, boiled down: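 CellTiter-Fluor viability check, qHTS format: wild-type CHO-K1, 16hr compound treatment, 1hr reagent incubation, fluorescence read.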
Test [11] in a line: Caspase-3/7 induction in CHO-K1 cells by small molecules, qHTS assay (AID 1346980). Note: nearly all actives have a fitted effect of over 15% in size. A digest of the protocol: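 Wild-type cells were seeded at 1,500 per well and settled 5 hr at 37 C, 5% CO2, then exposed to DMSO-dissolved compounds for 17 hr. Caspase-Glo 3/7 reagent was added, and luminescence was read after 30min at room temperature.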
For test [12], the target named is Cytochrome P450 2D6 (Homo sapiens) (UniProt P10635). The experiment in a line: Cytochrome P450 Family 2 Subfamily D Member 6 (CYP2D6) small molecule antagonists: luciferase reporter qHTS assay (AID 1671196). Note: nearly all actives have a fitted effect of over 50% in size. Note: potency is the fitted concentration of half-maximal effect. A digest of the protocol: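 Enzyme and proluciferin substrate were first combined with test chemical for 10 min at room temperature. Adding NADPH regeneration solution started a 1 h reaction, stopped with luciferin detection reagent and read by luminescence 20 min later.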
In general terms: Reporter assays use an easily measured gene product as a stand-in for the process of interest.

For test [13], the target named is Cytochrome P450 2C19 (Homo sapiens) (UniProt P33261). Nature of the test: Cytochrome P450 Family 2 Subfamily C Member 19 (CYP2C19) small molecule antagonists: luciferase reporter qHTS assay (AID 1671197). Note: nearly all actives have a fitted effect of over 65% in size. Note: potency is the fitted concentration of half-maximal effect. A digest of the protocol: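 Compounds were tested on CYP2C19 activity via proluciferin conversion to luciferin. The 37C, 1 h reaction followed NADPH addition; detection reagent stopped it.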

Test [14] in a line: Human pregnane X receptor (PXR) small molecule agonists, qHTS cell viability counter screen (AID 1346977). Note: nearly all actives have a fitted effect of over 50% in size. The method, boiled down: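 Tox21 qHTS format; PXR-Luc HepG2, 2,000/well, charcoal-stripped FBS 5%. Cpd exposure 24hr. Read: CellTiter-Fluor fluorescence, multiplexed with luciferase.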
Test [15] is described as follows: Caspase-3/7 induction in HepG2 cells by small molecules, qHTS cell viability counter screen (AID 1346981). Note: nearly all actives have a fitted effect of over 30% in size. Note: potency is the fitted concentration of half-maximal effect. The method, boiled down: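 Cell viability is measured as a cytotoxicity counter screen alongside the Caspase-Glo 3/7 readout in identical wells. Wild-type HepG2 cells are treated with test compounds for 16 hr at 37 C before CellTiter-Fluor addition and a 1-hr incubation.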

Test [16] concerns the target Nuclear receptor subfamily 1 group I member 2 (Homo sapiens) (UniProt O75469). The experiment in a line: Human pregnane X receptor (PXR) small molecule agonists, qHTS assay (AID 1346982). Note: nearly all actives have a fitted effect of over 35% in size. A digest of the protocol:
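Cells: HepG2 stably carrying PXR-Luc. Medium held 5% charcoal-stripped FBS. Compounds in DMSO added after 5 hr plating, incubated 24 hr, then luminescence quantified with ONE-Glo.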

Test [17] concerns the target Progesterone receptor (Homo sapiens) (UniProt P06401). The experiment in a line: qHTS assay to identify small molecule antagonists of the progesterone receptor (PR) signaling pathway (AID 1346795; active = well fitted inhibition curve with a large enough effect in the signal ratio in the repeat runs, not every such curve was filed as active; the % refers to the signal ratio; note: potency is the fitted concentration of half-maximal effect). A digest of the protocol:
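In HEK293T cells bearing the PR-UAS-bla reporter, compound effects on promegestone-driven (1 nM) beta-lactamase expression are assessed after 16 hr using a fluorescent FRET substrate incubated 2 hr at room temperature.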

The target of test [18] is Nuclear receptor subfamily 1 group I member 2 (Rattus norvegicus) (UniProt Q9R1A7). Nature of the test: Rat pregnane X receptor (rPXR) activation by small molecules, qHTS assay (AID 1346983). Note: nearly all actives have a fitted effect of over 20% in size. As to conditions: rPXR luciferase reporter cells, One-Glo luminescence, 24 h; hits give high values. A digest of the protocol:
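Cell-based rPXR luciferase reporter assay, 2,000 cells per well, rested 5hr at 37 C before compound addition in DMSO, then 24 hr at 37 C. One-Glo reagent was added and luminescence read after 30 min at room temperature.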

Test [19] concerns the target Nuclear receptor subfamily 1 group I member 2 (Homo sapiens) (UniProt O75469). Nature of the test: CYP3A4 induction through human pregnane X receptor (PXR) by small molecules, qHTS assay (AID 1346984). Note: nearly all actives have a fitted effect of over 40% in size. The method, boiled down:
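Quantitative HTS in DPX-2 cells, i.e. HepG2 transfected with PXR response element and CYP3A4-promoter luciferase. Compounds in DMSO incubated 24hr at 37C; then P450-Glo CYP3A4 substrate, 3uM final, 3hr; One-Glo luminescence.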

The target is the same in test [20]. Nature of the test: Human pregnane X receptor (PXR) activation by small molecules, qHTS assay (AID 1346985). Note: nearly all actives have a fitted effect of over 40% in size. The method, boiled down: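 DPX-2 cells (HepG2 co-transfected with a PXR response element and a CYP3A4-promoter luciferase construct) were seeded at 2,000 per well, rested 5 hr at 37C, then exposed to DMSO-dissolved compounds for 24 hr. Activation was read as luciferase luminescence.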

These results are taken from PubChem BioAssay (Tox21).

Unmarked numbers belong to inactive results. Records with an inconclusive call do not appear. Active and inactive are the calls of the source. Unless noted, calls come from the whole dose curve; as a rule, active = well fitted curve in the direction sought with a large enough effect in the repeat runs; inconclusive = weak or mixed curves; inactive = no such curve, though single readings can be large; an effect the other way counts as inactive or inconclusive.
% is set by controls: 0 for no effect and ±100 for the full control effect.

Sequence of Cytochrome P450 2D6 (Homo sapiens) (P10635 whole entry, looked up): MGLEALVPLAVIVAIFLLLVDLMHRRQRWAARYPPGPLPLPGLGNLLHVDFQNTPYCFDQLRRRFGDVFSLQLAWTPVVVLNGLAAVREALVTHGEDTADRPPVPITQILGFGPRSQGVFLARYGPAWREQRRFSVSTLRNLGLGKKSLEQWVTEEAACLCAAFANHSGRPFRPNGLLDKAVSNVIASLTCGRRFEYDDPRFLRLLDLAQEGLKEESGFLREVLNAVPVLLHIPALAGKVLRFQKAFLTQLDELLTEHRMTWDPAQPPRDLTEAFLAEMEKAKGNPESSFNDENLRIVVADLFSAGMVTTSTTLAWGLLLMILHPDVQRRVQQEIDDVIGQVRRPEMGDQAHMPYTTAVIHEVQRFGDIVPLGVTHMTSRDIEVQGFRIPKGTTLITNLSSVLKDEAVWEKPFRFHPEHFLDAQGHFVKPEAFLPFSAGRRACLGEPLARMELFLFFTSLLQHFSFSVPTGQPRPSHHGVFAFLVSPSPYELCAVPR
Sequence of Progesterone receptor (Homo sapiens) (P06401 whole entry, looked up): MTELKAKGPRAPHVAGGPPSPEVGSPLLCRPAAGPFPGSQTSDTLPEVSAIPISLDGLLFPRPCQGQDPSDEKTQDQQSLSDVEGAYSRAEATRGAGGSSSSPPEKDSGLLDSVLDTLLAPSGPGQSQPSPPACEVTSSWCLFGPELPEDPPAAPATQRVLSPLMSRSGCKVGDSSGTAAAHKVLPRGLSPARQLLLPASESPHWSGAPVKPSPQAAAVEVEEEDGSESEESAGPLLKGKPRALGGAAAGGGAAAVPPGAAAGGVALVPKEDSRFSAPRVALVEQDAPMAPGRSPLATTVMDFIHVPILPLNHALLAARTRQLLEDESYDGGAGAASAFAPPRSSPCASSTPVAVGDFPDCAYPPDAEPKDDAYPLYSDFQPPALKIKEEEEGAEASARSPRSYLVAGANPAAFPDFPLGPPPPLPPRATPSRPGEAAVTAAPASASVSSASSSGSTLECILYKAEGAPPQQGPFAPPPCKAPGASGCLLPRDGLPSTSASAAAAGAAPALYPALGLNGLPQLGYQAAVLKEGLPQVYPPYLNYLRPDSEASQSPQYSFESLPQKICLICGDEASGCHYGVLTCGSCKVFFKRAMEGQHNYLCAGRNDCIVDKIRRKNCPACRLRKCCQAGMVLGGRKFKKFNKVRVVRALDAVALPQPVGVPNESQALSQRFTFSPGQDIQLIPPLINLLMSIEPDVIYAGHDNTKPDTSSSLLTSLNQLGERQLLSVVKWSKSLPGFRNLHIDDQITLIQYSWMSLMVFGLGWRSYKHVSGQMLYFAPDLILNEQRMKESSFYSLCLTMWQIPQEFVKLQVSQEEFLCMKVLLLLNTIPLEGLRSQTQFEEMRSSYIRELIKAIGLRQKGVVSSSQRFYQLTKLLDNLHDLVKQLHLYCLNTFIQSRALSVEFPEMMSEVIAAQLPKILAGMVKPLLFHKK
Sequence of Nuclear receptor subfamily 1 group I member 2 (Rattus norvegicus) (Q9R1A7 whole entry, looked up): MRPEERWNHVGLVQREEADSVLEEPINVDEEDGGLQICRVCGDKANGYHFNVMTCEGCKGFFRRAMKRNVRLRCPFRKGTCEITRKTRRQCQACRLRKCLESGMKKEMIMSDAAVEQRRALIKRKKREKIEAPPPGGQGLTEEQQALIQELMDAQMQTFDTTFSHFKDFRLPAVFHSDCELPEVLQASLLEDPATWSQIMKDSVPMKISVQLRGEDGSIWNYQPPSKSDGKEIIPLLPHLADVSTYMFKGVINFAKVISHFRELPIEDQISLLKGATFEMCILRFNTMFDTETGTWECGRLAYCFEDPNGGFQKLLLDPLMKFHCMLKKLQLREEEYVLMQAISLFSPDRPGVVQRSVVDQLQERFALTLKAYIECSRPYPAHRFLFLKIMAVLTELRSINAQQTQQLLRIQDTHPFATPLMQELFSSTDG
Sequence of Cytochrome P450 2C19 (Homo sapiens) (P33261 whole entry, looked up): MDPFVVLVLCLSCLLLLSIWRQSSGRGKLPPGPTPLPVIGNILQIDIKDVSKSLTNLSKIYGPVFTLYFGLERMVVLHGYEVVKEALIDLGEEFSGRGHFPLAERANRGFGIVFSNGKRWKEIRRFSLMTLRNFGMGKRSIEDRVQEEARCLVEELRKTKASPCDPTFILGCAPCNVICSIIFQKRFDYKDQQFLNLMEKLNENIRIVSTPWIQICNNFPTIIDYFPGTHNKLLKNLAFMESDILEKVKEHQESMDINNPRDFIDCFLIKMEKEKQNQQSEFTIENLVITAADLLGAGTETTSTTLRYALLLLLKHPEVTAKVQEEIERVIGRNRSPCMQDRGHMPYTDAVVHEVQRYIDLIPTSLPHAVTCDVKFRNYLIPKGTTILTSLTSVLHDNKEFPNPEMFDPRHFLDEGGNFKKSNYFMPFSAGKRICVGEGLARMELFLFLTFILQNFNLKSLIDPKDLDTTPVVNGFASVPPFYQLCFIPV
Sequence of Nuclear receptor subfamily 1 group I member 2 (Homo sapiens) (O75469 whole entry, looked up): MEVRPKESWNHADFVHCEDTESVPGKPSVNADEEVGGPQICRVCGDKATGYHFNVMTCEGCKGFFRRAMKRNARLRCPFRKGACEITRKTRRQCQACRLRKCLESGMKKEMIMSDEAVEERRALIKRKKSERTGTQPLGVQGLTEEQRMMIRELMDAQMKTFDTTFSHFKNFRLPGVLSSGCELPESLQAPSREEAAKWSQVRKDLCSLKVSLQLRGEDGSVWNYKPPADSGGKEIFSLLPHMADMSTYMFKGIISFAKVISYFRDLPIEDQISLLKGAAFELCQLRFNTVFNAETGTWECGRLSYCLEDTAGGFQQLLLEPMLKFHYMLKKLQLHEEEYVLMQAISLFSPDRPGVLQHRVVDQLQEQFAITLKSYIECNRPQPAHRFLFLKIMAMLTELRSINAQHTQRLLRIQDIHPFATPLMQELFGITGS
Sequence of Thyrotropin-releasing hormone receptor (Homo sapiens) (P34981 whole entry, looked up): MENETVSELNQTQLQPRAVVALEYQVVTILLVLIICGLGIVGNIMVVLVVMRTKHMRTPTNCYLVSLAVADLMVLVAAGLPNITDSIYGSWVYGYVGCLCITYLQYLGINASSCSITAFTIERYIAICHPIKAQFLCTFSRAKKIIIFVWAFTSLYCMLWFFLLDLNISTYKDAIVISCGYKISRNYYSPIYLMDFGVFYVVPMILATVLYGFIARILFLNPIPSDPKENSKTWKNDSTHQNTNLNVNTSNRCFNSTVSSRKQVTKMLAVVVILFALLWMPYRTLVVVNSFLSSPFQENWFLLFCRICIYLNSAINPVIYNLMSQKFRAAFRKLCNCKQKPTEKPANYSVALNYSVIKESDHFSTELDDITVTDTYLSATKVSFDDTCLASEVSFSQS

Consider `Nc1ccc([N+](=O)[O-])c(N)c1`, for which the Potency entry in [1], in test [2], in test [3] and in test [9] was “inactive” in each case. The compound was classed as inactive in test [4], in test [5], in test [6], in test [7], in test [8] and in test [11]. Besides, the Potency was 53.1 µM (active) in [10], 7.76 µM (active) in test [12] and 30.9 µM (active) in test [13].

For `CC(C)CCCCOC(=O)c1ccccc1C(=O)OCCCCC(C)C`, the Potency result in test [1], in test [2], in test [3], in test [14], in test [9] and in test [15] was “inactive” each time. Moreover, the Potency entry in test [16] and in test [12] was “inactive” each time. Further, the compound was called inactive in [4], in test [5], in test [6], in test [7] and in test [11]. The Potency in test [13] was 31.8 µM (active).

For the compound `c1ccc2nccnc2c1`, the Potency entry in [1], in [17], in test [14], in test [10], in test [15] and in test [16] was “inactive” each time. In addition, the Potency entry in test [12] was “inactive”. Also, the compound was called inactive in test [4], in test [5], in [6] and in test [11].

Take `C[Si](C)(C)C`: the Potency entry in test [1], in [17], in test [2], in test [3], in [14] and in [10] was “inactive” in each case. In addition, the Potency entry in [15] and in test [13] was “inactive” throughout. The outcome in [5] and in test [11] was inactive.

As for `OCCCCC(O)CO` (stereo unspecified), the Potency result in test [1], in test [17], in test [2], in test [14], in [10] and in [15] was “inactive” throughout. Further, the Potency entry in test [16], in [12] and in test [13] was “inactive” each time. The outcome in [4], in test [5], in test [6] and in [11] was inactive.

With `CC(=O)Nc1ccc(S(=O)(=O)Nc2ccc([N+](=O)[O-])cc2)cc1`, the Potency result in [1], in test [17], in test [3], in test [19] and in test [20] was “inactive” each time. The compound was classed as inactive in [4], in [5], in test [6], in test [7], in test [8] and in test [11]. The Potency is 29.8 µM (active) in [15] and 15.5 µM (active) in [13]. Further, the max activation in test [18] was -3.2%.

For the compound `CC(=O)NCc1c(I)c(NC(C)=O)c(I)c(C(=O)O)c1I`, the Potency result in [1], in [2], in test [3], in [14], in test [9] and in [15] was “inactive” throughout. For the same compound, the Potency result in test [16], in test [19] and in test [20] was “inactive” in each case. Moreover, the result in test [4], in test [5], in [6], in test [8] and in test [11] was inactive. Also, in test [18], the max activation is -0.535%.

For `COc1ccc(C2CNC(=O)C2)cc1OC1CCCC1` (stereo unspecified), the Potency entry in test [1], in test [17], in [2], in test [14], in [9] and in test [15] was “inactive” each time. For the same compound, the Potency entry in [12] and in test [13] was “inactive” each time. The result in test [4], in test [5], in [6], in test [7] and in [11] was inactive. Besides, the max activation in test [18] was -2.12%.

With `CCCCCCOc1ccccc1C(N)=O`, the Potency result in test [1], in test [14], in test [9], in [15] and in test [12] was “inactive” throughout. For the same compound, the Potency in test [17] was 7.5 µM (active); in test [13], 17.4 µM (active). In addition, the outcome in test [4], in test [5], in test [6] and in [11] was inactive. The max activation in test [18] was 6.49%.
